Laboratory results: the supplement of paper PMC11732987, “Enantioselective OTUD7B fragment discovery through chemoproteomics screening and high-throughput optimisation” (Communications Chemistry, 2025)

Legend:
Assay in all cases: log2 ratio of Biotin-Ahx-Ub-VS probe labelling (fragment/DMSO); higher = less target engagement (more negative = stronger competition), active = hit call of the paper (q ≤ 0.05, log2 ratio ≤ -1)
Details in all cases: compound concentration: 200 uM; treatment time: 3 h
[1] = biological target: USP34 (UniProt Q70CQ2)
Method in brief: (§1)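 Labelling with Biotin-Ahx-Ub-VS (0.5 µM final, 1 h) followed a 3 h triplicate treatment of HEK293T lysate (495 µg per sample, Tris/CHAPS/IGEPAL buffer with protease inhibitors) with fragment at 200 µM or vehicle. Labelled DUBs were NeutrAvidin-enriched, digested with LysC and trypsin, and run by diaPASEF LC-MS/MS. The values, average log2 fragment/vehicle ratios by unpaired t-test, come from global-median-normalised Spectronaut label-free quantities. Proteins with ≥2 unique peptides were used.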

[2] = biological target: T1, USP36 (UniProt Q9P275)
T1 sequence (whole entry): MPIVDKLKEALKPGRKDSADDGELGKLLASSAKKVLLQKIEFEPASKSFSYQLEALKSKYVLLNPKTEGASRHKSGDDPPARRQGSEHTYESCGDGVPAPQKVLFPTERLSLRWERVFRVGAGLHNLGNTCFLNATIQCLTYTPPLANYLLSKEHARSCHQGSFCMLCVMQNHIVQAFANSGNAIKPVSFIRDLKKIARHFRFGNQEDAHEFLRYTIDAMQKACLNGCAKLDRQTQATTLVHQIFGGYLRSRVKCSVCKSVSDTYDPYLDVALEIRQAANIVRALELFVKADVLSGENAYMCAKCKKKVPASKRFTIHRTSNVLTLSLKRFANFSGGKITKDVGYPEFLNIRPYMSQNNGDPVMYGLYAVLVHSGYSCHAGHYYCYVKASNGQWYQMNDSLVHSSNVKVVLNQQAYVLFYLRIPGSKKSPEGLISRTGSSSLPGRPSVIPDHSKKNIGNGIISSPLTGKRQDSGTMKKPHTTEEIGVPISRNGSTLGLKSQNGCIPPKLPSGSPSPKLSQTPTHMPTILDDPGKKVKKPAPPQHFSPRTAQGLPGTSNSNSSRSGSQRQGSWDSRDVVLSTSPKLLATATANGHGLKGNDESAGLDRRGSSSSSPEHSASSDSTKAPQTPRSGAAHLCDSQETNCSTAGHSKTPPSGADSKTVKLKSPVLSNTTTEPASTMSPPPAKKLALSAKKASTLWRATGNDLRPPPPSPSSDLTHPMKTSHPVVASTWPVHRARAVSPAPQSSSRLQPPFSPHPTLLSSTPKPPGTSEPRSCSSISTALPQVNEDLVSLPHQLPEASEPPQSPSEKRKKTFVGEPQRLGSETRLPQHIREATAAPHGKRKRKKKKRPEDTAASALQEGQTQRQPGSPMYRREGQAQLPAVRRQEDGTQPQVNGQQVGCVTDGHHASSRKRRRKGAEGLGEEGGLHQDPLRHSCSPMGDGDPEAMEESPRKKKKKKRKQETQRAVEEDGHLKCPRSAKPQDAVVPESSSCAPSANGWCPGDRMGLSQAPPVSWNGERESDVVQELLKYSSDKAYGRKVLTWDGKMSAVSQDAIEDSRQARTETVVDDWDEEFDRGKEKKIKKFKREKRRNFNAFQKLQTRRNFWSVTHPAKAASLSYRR
Method in brief: as §1

[3] = biological target: T2, USP38 (UniProt Q8NB14)
T2 sequence (whole entry): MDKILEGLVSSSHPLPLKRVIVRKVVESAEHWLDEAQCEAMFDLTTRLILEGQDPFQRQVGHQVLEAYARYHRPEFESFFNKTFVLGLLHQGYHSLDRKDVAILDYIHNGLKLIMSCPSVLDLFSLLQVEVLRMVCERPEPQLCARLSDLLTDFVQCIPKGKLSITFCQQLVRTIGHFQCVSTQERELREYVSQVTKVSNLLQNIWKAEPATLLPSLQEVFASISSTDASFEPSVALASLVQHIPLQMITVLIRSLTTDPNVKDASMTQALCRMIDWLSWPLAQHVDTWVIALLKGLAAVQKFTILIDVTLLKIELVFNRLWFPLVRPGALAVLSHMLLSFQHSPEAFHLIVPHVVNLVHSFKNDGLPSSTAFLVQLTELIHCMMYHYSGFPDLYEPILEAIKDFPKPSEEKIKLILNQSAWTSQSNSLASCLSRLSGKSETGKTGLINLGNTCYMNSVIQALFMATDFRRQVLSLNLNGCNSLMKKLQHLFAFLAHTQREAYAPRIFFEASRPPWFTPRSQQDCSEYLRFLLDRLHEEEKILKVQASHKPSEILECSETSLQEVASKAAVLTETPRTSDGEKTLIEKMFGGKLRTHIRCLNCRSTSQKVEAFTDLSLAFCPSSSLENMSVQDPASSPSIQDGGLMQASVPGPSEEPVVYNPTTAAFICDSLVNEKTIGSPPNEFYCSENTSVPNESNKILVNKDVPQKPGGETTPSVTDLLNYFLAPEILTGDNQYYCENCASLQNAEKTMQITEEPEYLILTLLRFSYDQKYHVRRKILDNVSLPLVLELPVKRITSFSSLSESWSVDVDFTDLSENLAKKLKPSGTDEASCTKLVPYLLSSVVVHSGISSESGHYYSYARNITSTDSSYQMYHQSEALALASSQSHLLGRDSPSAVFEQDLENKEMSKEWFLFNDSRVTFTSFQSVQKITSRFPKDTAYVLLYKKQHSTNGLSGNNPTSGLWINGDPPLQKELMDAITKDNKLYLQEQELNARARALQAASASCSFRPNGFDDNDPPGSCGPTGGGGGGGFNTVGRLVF
Method in brief: as §1

[4] = biological target: T3, USP39 (UniProt Q53GS9)
T3 sequence (whole entry): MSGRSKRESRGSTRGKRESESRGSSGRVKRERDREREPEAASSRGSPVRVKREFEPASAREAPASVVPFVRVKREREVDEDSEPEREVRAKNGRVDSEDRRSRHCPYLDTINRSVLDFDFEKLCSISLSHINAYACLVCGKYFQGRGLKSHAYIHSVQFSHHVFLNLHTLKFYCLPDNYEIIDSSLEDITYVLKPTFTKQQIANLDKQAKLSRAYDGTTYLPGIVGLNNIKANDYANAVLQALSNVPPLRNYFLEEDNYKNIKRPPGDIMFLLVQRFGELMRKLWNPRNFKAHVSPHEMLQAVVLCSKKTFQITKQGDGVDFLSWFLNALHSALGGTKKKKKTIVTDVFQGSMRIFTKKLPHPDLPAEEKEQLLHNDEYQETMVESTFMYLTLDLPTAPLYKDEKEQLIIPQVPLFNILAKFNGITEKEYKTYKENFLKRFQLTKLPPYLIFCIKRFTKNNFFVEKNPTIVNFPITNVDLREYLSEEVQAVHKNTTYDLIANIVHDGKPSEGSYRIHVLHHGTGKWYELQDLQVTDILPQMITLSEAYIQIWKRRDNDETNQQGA
Method in brief: as §1

[5] = biological target: T4, USP4 (UniProt Q13107)
T4 sequence (whole entry): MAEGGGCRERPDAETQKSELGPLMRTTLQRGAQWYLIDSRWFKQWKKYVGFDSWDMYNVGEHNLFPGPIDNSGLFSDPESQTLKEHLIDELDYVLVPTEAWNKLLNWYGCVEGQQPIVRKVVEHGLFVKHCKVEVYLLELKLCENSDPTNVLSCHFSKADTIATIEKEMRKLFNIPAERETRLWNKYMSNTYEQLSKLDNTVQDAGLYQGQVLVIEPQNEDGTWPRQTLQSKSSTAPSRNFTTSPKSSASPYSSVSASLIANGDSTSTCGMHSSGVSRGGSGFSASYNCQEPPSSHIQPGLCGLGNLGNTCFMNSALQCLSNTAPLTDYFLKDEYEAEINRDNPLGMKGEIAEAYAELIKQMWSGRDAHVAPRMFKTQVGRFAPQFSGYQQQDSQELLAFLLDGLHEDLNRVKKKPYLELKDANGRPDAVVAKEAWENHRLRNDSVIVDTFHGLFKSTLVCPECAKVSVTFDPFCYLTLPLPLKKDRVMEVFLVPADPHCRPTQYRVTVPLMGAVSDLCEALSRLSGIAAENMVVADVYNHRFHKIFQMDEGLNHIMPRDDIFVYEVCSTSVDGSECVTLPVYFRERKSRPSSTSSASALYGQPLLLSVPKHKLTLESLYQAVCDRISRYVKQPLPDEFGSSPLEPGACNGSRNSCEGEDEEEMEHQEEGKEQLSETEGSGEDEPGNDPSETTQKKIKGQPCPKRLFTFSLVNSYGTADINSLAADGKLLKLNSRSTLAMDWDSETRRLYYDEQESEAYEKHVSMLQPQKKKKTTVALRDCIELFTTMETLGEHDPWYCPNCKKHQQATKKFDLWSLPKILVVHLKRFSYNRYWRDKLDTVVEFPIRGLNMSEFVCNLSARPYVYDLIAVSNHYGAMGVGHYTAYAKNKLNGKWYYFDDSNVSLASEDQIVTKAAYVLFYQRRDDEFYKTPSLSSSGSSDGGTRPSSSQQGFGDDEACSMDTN
Method in brief: as §1

Measured: log2 ratio of Biotin-Ahx-Ub-VS probe labelling

Chain of USP34 (Q70CQ2 whole entry, the tested form may be a part): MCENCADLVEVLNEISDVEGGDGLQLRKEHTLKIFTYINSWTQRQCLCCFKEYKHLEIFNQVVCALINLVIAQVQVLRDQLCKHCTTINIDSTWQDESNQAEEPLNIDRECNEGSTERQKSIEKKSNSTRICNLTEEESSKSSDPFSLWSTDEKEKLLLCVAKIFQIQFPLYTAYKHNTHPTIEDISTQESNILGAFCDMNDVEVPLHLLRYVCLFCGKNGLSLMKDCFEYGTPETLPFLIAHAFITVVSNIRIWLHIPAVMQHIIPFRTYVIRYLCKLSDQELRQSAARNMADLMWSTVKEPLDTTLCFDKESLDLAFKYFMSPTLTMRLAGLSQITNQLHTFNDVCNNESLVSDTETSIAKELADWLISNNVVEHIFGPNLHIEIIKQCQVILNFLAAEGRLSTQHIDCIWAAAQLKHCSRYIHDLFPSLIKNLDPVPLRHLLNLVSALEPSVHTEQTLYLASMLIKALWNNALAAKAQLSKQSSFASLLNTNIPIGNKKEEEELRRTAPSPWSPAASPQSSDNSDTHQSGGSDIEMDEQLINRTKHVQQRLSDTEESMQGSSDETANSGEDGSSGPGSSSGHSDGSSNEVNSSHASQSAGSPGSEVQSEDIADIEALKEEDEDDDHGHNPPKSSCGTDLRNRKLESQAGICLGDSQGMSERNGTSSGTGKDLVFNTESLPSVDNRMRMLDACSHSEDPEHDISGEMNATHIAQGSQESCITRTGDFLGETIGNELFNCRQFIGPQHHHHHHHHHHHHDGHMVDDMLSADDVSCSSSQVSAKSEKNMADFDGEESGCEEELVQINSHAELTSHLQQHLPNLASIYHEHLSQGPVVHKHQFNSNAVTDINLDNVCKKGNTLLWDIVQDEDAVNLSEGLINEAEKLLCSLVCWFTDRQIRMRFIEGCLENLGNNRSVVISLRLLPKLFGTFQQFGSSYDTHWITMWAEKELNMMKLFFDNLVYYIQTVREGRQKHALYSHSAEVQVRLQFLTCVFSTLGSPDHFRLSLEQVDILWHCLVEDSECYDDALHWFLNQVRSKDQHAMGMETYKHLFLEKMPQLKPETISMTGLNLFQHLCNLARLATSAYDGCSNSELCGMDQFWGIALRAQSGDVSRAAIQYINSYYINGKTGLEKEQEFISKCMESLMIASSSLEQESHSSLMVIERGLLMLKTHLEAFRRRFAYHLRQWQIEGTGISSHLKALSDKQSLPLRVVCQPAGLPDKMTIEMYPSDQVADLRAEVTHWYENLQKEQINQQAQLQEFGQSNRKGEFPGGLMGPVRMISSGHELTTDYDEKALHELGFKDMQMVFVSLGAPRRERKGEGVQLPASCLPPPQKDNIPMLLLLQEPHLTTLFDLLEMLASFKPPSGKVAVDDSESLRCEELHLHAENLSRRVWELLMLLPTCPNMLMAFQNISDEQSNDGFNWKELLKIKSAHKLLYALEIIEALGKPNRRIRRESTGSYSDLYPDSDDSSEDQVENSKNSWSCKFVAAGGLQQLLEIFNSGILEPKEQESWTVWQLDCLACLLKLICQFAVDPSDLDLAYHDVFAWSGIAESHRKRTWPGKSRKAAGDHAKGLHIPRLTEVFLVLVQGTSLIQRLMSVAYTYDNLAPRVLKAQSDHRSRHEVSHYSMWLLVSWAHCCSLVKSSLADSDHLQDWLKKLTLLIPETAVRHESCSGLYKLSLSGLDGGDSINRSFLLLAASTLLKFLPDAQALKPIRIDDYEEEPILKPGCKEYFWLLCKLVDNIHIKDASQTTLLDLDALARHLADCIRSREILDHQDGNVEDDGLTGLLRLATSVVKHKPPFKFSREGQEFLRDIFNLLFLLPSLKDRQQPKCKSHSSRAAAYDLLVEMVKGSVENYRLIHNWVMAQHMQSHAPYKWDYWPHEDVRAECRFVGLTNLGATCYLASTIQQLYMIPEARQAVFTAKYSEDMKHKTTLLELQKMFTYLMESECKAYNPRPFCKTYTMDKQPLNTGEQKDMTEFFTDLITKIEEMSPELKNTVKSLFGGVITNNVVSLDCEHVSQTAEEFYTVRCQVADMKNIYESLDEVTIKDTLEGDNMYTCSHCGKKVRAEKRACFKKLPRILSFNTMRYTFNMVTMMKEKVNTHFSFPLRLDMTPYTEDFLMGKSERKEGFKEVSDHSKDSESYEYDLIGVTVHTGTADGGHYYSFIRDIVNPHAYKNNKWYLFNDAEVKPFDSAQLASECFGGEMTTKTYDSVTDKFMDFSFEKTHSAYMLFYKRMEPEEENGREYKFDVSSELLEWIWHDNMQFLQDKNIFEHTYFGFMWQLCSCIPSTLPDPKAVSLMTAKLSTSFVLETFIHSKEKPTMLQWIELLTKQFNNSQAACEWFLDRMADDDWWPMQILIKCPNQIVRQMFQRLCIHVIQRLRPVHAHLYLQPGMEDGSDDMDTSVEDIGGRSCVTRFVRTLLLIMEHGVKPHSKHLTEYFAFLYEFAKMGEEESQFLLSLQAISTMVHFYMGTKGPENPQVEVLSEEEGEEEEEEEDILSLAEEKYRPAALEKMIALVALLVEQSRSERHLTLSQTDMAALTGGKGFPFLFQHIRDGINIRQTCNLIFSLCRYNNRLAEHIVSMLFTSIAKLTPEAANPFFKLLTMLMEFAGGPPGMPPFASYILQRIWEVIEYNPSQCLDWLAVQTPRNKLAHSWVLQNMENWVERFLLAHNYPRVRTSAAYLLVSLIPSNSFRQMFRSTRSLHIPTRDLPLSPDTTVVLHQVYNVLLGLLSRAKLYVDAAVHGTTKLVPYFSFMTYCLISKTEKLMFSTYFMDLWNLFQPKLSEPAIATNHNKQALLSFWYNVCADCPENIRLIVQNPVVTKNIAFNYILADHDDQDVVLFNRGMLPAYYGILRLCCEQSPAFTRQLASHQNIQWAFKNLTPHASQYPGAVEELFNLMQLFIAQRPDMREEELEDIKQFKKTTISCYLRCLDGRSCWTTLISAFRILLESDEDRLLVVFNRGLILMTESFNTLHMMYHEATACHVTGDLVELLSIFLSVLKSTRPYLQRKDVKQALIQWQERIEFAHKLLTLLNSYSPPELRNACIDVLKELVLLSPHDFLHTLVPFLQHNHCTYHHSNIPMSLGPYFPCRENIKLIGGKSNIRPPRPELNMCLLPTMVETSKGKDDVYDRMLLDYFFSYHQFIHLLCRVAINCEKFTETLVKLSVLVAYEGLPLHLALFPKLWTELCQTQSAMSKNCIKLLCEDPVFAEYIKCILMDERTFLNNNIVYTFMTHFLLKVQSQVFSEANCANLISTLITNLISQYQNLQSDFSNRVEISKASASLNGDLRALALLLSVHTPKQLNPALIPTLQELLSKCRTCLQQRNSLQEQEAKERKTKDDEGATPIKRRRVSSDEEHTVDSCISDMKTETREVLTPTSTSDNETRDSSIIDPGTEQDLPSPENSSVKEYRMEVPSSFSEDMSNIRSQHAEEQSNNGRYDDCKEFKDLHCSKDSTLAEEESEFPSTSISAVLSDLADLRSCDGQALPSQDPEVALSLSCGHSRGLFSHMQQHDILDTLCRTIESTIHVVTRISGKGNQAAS

O=C(CCl)N1CCOC(c2cccc(F)c2)C1 (stereo not given)
inactive: [1] -0.575 | [2] -0.337 | [3] -0.131 | [4] -0.0268 | [5] -0.344
